Measured values published in PubChem BioAssay.
For part of these data: Entries with a potency or affinity are not part of this list. Calls of active or inactive are those of the source.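 How the source made its calls, unless noted: active means dose curve with midpoint inside tested range, moderate steepness, plateau gap beyond fit error, low compound glow and bead-link interference; inactive means the rest.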

Assays:
[1] = molecular target: Cell division control protein 42 homolog (Homo sapiens) (UniProt P60953); assay: inhibition of fluorescent GTP binding to constitutively active Cdc42 – biochemical, multiplex bead flow cytometry, Bodipy-FL-GTP, dose response (AID 1333;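 active means fitted half-maximal concentration within the tested dose range, moderate curve steepness, a statistically real signal drop, and little compound fluorescence or tag-binding interference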)
Cell division control protein 42 homolog (Homo sapiens), sequence (P60953 whole entry, looked up): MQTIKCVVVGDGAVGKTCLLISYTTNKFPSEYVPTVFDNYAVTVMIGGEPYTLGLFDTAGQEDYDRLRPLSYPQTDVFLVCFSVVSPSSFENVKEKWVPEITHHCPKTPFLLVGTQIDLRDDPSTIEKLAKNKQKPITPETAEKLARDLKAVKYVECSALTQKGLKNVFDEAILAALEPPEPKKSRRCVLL

[2] = molecular target: Cell division control protein 42 homolog (Homo sapiens) (UniProt P60953); assay: inhibition of fluorescent GTP binding to wildtype Cdc42 – biochemical, multiplex bead flow cytometry, Bodipy-FL-GTP, dose response (AID 1334;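 active means fitted half-maximal concentration within the tested range, moderate curve steepness, significant signal drop, and little compound fluorescence or bead-linkage interference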); details: bead-based flow cytometry, Bodipy-FL-GTP binding to GST-Cdc42; at 100 µM (top of the series) unless noted
[3] = molecular target: GTPase HRas (Homo sapiens) (UniProt P01112); assay: Ras wt fluorescent GTP loading blockade – biochemical, wildtype, multiplex bead flow cytometry, dose response (AID 1335;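 active means fitted half-maximal concentration within 10 nM to 100 µM, steepness 0.5 to 2, significant signal drop, low assay interference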); details: bead-based flow cytometry, Bodipy-GTP binding to GST-Ras; at 100 µM (top of the series) unless noted
GTPase HRas (Homo sapiens), sequence (P01112 whole entry, looked up): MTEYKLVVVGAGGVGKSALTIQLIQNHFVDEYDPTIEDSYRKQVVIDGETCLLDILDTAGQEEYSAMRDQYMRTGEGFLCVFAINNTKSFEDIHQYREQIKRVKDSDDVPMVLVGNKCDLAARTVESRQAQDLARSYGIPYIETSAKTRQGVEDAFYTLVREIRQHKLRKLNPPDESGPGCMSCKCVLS

[4] = tested on: Ras-related protein Rab-7a (dog), GTP binding; assay: blockers of fluorescent GTP binding to Rab7 – biochemical, wildtype, multiplex bead flow cytometry, dose response (AID 1336; call rule not given here)
[5] = molecular target: Ras-related C3 botulinum toxin substrate 1 (Homo sapiens) (UniProt P63000); assay: inhibition of wildtype Rac1 nucleotide loading – biochemical, multiplex bead flow cytometry, dose response (AID 1340); details: GST-Rac1 beads, Bodipy-FL-GTP binding; at 100 µM (top of the series) unless noted
[6] = molecular target: GTPase HRas (Homo sapiens) (UniProt P01112); assay: blockade of GTP loading onto mutant Ras – biochemical, activated mutant, multiplex bead flow cytometry, dose response (AID 1341;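 active means dose-response curve with midpoint inside the tested range, moderate steepness, significant amplitude and little compound fluorescence or bead-attachment interference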;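 further: GST-tagged constitutively activated Ras mutant immobilized on beads and multiplexed with other GTPases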)

Row | SMILES | outcome [1] | fluorescence, percent of control (lower = inhibition) [2] [%] | GTP binding, percent of control [3] [%] | outcome [4] | GTP binding signal, raw median fluorescence (lower = inhibition) (MCF (arbitrary fluorescence units)) [5] | outcome [6]
1 | Clc1ccc(CN(Cc2ccc(Cl)cc2)c2nn[nH]n2)cc1 | inactive | 28.2 | 85 | inactive | 246 | inactive
2 | O=C(O)CC/C(=C\c1ccc(N2CCOCC2)c([N+](=O)[O-])c1)c1nc2ccccc2s1 | inactive | 28.1 | 71.9 | inactive | 212 | inactive
3 | CC(C)C(=O)N1CCN(c2ccccc2NC(=O)c2cccc(Cl)c2)CC1 | inactive | 34.8 | 82.2 | inactive | 269 | inactive
4 | COc1ccc(CCNc2cc(=O)[nH]c(N)n2)cc1 | inactive | 34.1 | 48.2 | inactive | 94.3 | inactive
5 | CCNC(=S)N(Cc1cccs1)Cc1cc2cc(OCC)ccc2[nH]c1=O | inactive | 45 | 66 | inactive | 0 | inactive
6 | O=C(O)C1(NCc2ccc(F)cc2)CCCCC1 | inactive | 62.4 | 89.4 | inactive | 33.6 | inactive
7 | O=S(=O)(Cc1ccc(Cl)cc1)c1ccccc1-c1nnc(-c2ccccc2)o1 | inactive | 104 | 196 | inactive | 207 | inactive
8 | O=c1c2ccccc2nc2c3ccccc3c(NCc3cccnc3)nn12 | inactive | 27.9 | 71.5 | inactive | 157 | inactive
9 | Cc1ccc(C(=O)OCc2nnc(-c3ccc(Br)cc3)o2)cc1 | inactive | 31.8 | 78.1 | inactive | 241 | inactive
10 | COc1cccc(/C=C2\SC(=S)N(NC(=O)c3ccncc3)C2=O)c1 | inactive | 26.6 | 63.7 | inactive | 116 | inactive
11 | COCCN1C(=O)/C(=C/c2ccc(N3CCCC3)cc2)SC1=S | inactive | 64.2 | 106 | inactive | 311 | inactive
12 | O=C(Nc1ccc(S(=O)(=O)N2CCCc3ccccc32)cc1)C1CCCO1 (stereo not given) | inactive | 33.2 | 79.9 | inactive | 286 | inactive
13 | COc1cccc(N=Nc2c(N)[nH]n3c(=O)c4c(nc23)CCCC4)c1 | inactive | 29.6 | 66.9 | inactive | 151 | inactive
14 | Nc1ccc2c(c1)C(=O)C(=O)c1ccccc1-2 | inactive | 22.1 | 57.5 | inactive | 73.8 | inactive
15 | O=C(O)c1ccc(CNCc2ccc(F)cc2)cc1 | inactive | 43.1 | 87.8 | inactive | 260 | inactive
16 | Cc1noc(/C=C/c2ccc(-c3ccccc3Cl)o2)c1[N+](=O)[O-] | inactive | 125 | 171 | inactive | 199 | inactive
17 | CC(SC(=S)N(C)Cc1cccs1)C(=O)O (stereo not given) | inactive | 83.3 | 79.5 | inactive | 312 | inactive
18 | NC(=O)c1c(NC(=O)c2cnccn2)sc2c1CCCC2 | inactive | 94.1 | 134 | inactive | 217 | inactive
19 | Cc1ccc(NC(=O)CN2C(=O)S/C(=C\c3ccc(-c4cccc(C(=O)O)c4C)o3)C2=O)cc1C | inactive | 107 | 149 | inactive | 265 | inactive
20 | Cn1nnnc1SCc1ccc(C(=O)Nc2nccs2)cc1 | inactive | 36.8 | 47.9 | inactive | 126 | inactive
21 | Cc1cc(-c2n[nH]c(=S)n2/N=C/C(Cl)=C/c2ccccc2)n[nH]1 | inactive | 33.9 | 78.7 | inactive | 229 | inactive
22 | CSc1nc2ccc(NC(=O)C3CC(=O)N(Cc4ccco4)C3)cc2s1 (stereo not given) | inactive | 34 | 75.3 | inactive | 195 | inactive
23 | Cc1ccc(-c2cn3cccc(C)c3n2)cc1 | inactive | 35.6 | 86 | inactive | 167 | inactive
24 | O=C(/C=C/c1ccc(N2CCC(c3ccccc3)=N2)cc1)c1ccccc1 | inactive | 344 | 394 | inactive | 651 | inactive
25 | O=c1[nH]c(N/N=C/c2ccc(O)cc2)nc2ccccc12 | inactive | 31.4 | 71 | inactive | 259 | inactive
26 | CCOC(=O)Cc1csc(NC(=O)CSc2nc(-c3ccccc3)c(C#N)c(=O)[nH]2)n1 | inactive | 29.4 | 76.1 | inactive | 218 | inactive
27 | CCOc1ccc(C2C(C(=O)O)CCC(=O)N2C2CCCCC2)cc1 (stereo not given) | inactive | 23 | 59.8 | inactive | 178 | inactive
28 | CN1/C(=C\C=C(/C#N)C(=O)Nc2ccc(Cl)cc2)C(C)(C)c2ccccc21 | inactive | 76.8 | 80 | inactive | 226 | inactive
29 | CCOc1ccc(C2=Nn3c(nnc3-c3ccco3)SC2)cc1 | inactive | 33.2 | 75.2 | inactive | 179 | inactive
30 | Cc1cccc(C)c1CCNc1ncccc1C(=O)O | inactive | 76.7 | 245 | inactive | 67.9 | inactive
